Common to all, as to assay type: functional
For assay [1], the target named is Solute carrier family 2, facilitated glucose transporter member 1 (Homo sapiens) (UniProt P11166). The experiment in a line: ST_JUDE_LEISH: Cytotoxicity at 2uM final concentration against transgenic Leishmania Mexicana promastigotes LmGLUT1 that are glucose transport deficient and complemented with the human glucose transporter GLUT1. Activity is measured by DNA content using SYBR green in vitro.

Assay [2] concerns the target Hexose transporter 1 (Plasmodium falciparum) (UniProt O97467). The experiment in a line: ST_JUDE_LEISH: Cytotoxicity at 2uM final concentration against transgenic Leishmania Mexicana promastigotes LmPfHT that are glucose transport deficient and complemented with the Plasmodium falciparum hexose transporter. Activity is measured by DNA content using SYBR green in vitro.

Assay [3] concerns the target Glucose transporter (Leishmania mexicana) (UniProt O61059). The experiment in a line: ST_JUDE_LEISH: Cytotoxicity at 2uM final concentration against transgenic Leishmania Mexicana promastigotes LmGT2 that are glucose transport deficient and complemented with the L. Mexicana glucose transporter 2. Activity is measured by DNA content using SYBR green in vitro.

Sequence of Solute carrier family 2, facilitated glucose transporter member 1 (Homo sapiens) (P11166 whole entry): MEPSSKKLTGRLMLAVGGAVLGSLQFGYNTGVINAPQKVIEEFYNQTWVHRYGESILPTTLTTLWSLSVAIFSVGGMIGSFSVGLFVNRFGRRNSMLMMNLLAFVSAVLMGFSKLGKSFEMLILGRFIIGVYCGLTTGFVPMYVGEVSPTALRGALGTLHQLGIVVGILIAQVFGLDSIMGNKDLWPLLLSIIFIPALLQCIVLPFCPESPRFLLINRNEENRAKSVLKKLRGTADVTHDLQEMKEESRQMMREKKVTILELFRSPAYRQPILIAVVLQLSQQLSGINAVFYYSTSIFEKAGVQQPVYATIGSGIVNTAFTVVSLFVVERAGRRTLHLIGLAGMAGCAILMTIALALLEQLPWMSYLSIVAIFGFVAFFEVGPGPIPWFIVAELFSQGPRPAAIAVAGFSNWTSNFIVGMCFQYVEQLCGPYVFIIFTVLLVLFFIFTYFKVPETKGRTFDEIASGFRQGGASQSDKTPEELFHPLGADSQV

For `CCN(CC)CCCN(CCCN(CC)CC)c1cc(C)nc(Nc2ccc(Br)cc2)n1`, the results for the inhibition in assay [1], in assay [2] and in assay [3] were 0.34%, 0.99% and -0.4%, respectively.
For the molecule `COc1ccc2c(NN=Cc3cccc(Cl)c3)ccnc2c1`, the inhibition in assay [1] is 0.29%; in assay [2], 0.23%; in assay [3] it was -0.9%.
On to `O=C(c1cccc(-c2noc(C(F)(F)F)n2)c1)N1CCN(c2ccncc2)CC1`, for which the inhibition in assay [1] worked out at 11.1%; in assay [2], 10.9%; in assay [3], 10.8%.
Take `Oc1ccc(Cl)cc1Nc1nc(C(F)(F)F)nc2ccccc12`: the figures for the inhibition in assay [1], in assay [2] and in assay [3] were 1.75%, 1.98% and 2.23%, respectively.
With `Cc1cccc2nc(-c3ccc(-c4ccc(CN5CCCC(O)C5)cc4)cc3)[nH]c12` (stereo not given), the inhibition was 25.8% in assay [1], 30.8% in assay [2] and 19.8% in assay [3].
Consider `Cc1c(-c2cccc(Br)c2)[nH]c2nc(N)nc(N)c12`, for which the inhibition was 1.29% in assay [1], 2.55% in assay [2] and 0.97% in assay [3].
Taken in the same sequence, the figures for `CCN(CC)CCNC(=O)c1ccc(Nc2ncc([N+](=O)[O-])c(Nc3ccccc3OC)n2)cc1` were 4.77%, 4.91% and 3.73%.
`C=CCc1cccc(C)c1OCCCON1C(=N)N=C(N)NC1(C)C`: the inhibition in assay [1] is 1.09%; in assay [2], 2.76%; in assay [3], 1.9%.
As for `Cc1cccc(N2C(N)=NC(N)=NC2(C)C)c1C`, the results for the inhibition in assay [1], in assay [2] and in assay [3] were 0.74%, 1.41% and 1.09%, respectively.
As to `Cc1cc(O)c(C(C)C)cc1C1(c2cc(C(C)C)c(O)cc2C)OC(=O)c2ccccc21`, the inhibition in assay [1] turned out to be 8.43%; in assay [2], 6.64%; in assay [3] it was 6.75%.
Turning to `O=C(NCCCCN1CCC(c2ccc3c(c2OCC2CC2)CCCC3)CC1)c1ccc(NC(=O)c2ccc(Cl)cc2)cc1`, the inhibition was found to be 7.74% in assay [1], 6.44% in assay [2] and 8.96% in assay [3].
For the molecule `Cc1cc2nc(N=C3NC4(c5ccccn5)NC(=Nc5nc6cc(C)c(C)cc6[nH]5)NC4(c4ccccn4)N3)[nH]c2cc1C` (stereo not given), the inhibition in assay [1] was 2.01%; in assay [2], -0.16%; in assay [3], -0.63%.
Consider `CC(=O)N1N=C(c2cccs2)Sc2c1nc(-c1ccc(Cl)cc1)n2C(C)=O`, for which the inhibition in assay [1] was found to be 11.9%; in assay [2] it was 12.2%; in assay [3], 11.9%.
As to `Cc1cc(Nc2ncc3c(n2)N(C2CCC2)CC3)ccc1N1CCN(C)CC1`, the inhibition in assay [1] came out at 0.65%; in assay [2], 1.15%; in assay [3] it was 1.26%.
`COc1ccc(-c2cccc(NC(=O)c3cccc(C#N)c3)c2)cc1CN1CCCN(C)CC1`: the inhibition was 1.45% in assay [1], 1.13% in assay [2] and 5.93% in assay [3].
For `O=C(Cn1c(CCc2cccc(F)c2F)cc(=O)c2cccnc21)N(CCn1ccnc1)Cc1ccc(-c2ccc(C(F)(F)F)cc2)cc1` the same measures were -0.44%, 1.8% and -1.45%.
For `Cc1noc(C)c1CN1CCCN(c2ccc3c(c2)CCN(Cc2ccc(-c4ncc[nH]4)cc2)CC3)CC1`, the values for the inhibition in assay [1], in assay [2] and in assay [3] were 1.29%, 3.6% and 1.65%, respectively.
On to `Cc1cccc2nc(-c3cccc(-c4ccc(NC(=O)c5cccnc5)cc4)c3)[nH]c12`, for which the inhibition in assay [1] was determined as 3.18%; in assay [2], 4.09%; in assay [3], 2.31%.
In the case of `CCCCNCc1ccc(-c2nc(CN(Cc3ccc(Cl)c(Cl)c3)S(=O)(=O)c3ccc(NC(C)=O)cc3)cs2)cc1`, the inhibition in assay [1] was found to be 2.51%; in assay [2], 0.43%; in assay [3], 2.51%.
With `Nc1ccc(-c2nc3cc(C4=N[C@H]5CCCC[C@H]5N4)ccc3o2)cc1[N+](=O)[O-]`, the figures for the inhibition in assay [1], in assay [2] and in assay [3] were 3.44%, 1.57% and -0.09%, respectively.
Turning to `CN1CCCC(OC(=O)c2ccccc2)C1` (stereo not given), the inhibition is 4.26% in assay [1], 3.71% in assay [2] and 3.1% in assay [3].
As to `CN1CCN(CCCN(Cc2cccc(-c3cccc(CNCCc4ccccc4)c3)c2)C(=O)Nc2ccccc2)CC1`, the inhibition in assay [1] was 8.85%; in assay [2] it was 9.55%; in assay [3] it was 7.52%.
In the case of `CC(=O)Nc1cccc(C(=O)Nc2cccc(-c3ccc(-c4nc5cc(F)ccc5[nH]4)s3)c2)c1`, the inhibition in assay [1] came out at 2.81%; in assay [2] it was 3.63%; in assay [3], 0.19%.
Regarding `C[C@H]1CN(Cc2cccc(-c3cc(CNC(=O)c4cccc(CC5CCN(C)CC5)c4)ccc3F)c2)CCN1C`, the inhibition was 0.87% in assay [1], 0.27% in assay [2] and -3.42% in assay [3].
Taken in the same sequence, the figures for `Cc1ccc2[nH]c3c(NCCCN(C)C)ncnc3c2c1` were -1.63%, -0.22% and -0.28%.
Regarding `COc1ccc(OC)c(-c2cccc(-c3cccc(NC(=O)c4ccc([N+](=O)[O-])o4)c3)n2)c1`, the inhibition in assay [1] came out at 6.43%; in assay [2] it was 9.55%; in assay [3] it was 3.3%.
As to `Cc1ccccc1C1CCN(C2CCC(NC(=O)c3cc(-c4ccccc4)oc3C)CC2)CC1` (stereo not given), the inhibition was -1.06% in assay [1], 0.71% in assay [2] and -1.44% in assay [3].
`Nc1ccc2[nH]cc(C3CCN(CCC4CCN(C(=O)/C=C/c5ccc(Cl)c(Cl)c5)CC4)CC3)c2n1`: the results for the inhibition in assay [1], in assay [2] and in assay [3] were 1.27%, -0.31% and -0.02%, respectively.
In the case of `Cc1cc(NCCC(=O)NCc2cccc(F)c2)nc(Nc2ccccc2)n1`, the inhibition in assay [1] is 8.44%; in assay [2], 7.08%; in assay [3], -6.28%.
As to `CN(Cc1ccc(C#N)cc1)C1CCN(c2cc(NC(=O)c3ccc(F)cc3)ccn2)CC1`, the values for the inhibition in assay [1], in assay [2] and in assay [3] were 1.28%, 2.79% and -1.93%, respectively.
`CN1CCN(c2ccc(Nc3nccc(-c4c(-c5cccc(NC(=O)c6c(F)cccc6F)c5)nn5ccccc45)n3)cc2)CC1`: the inhibition in assay [1] is 21.9%; in assay [2], 17.8%; in assay [3], 4.51%.
For the molecule `Cc1cccc2nc(-c3ccc(-c4cccc(CN5CCN(c6ccncc6)CC5)c4)cc3)[nH]c12`, the inhibition in assay [1] is 25.2%; in assay [2], 25.8%; in assay [3], 8.81%.
As to `CN(CCCCNC(=O)c1cc2ccccc2[nH]1)C1CC2(CCN(C(=O)OC(C)(C)C)CC2)c2ccccc21` (stereo not given), the inhibition was -1.12% in assay [1], -1.35% in assay [2] and -1.2% in assay [3].
On to `CCOc1ccc(N2CCN(CCCCNC(=O)c3ccc(NC(=O)c4ccc(Cl)cc4)cc3)CC2)c(OCC)c1`, for which the inhibition amounted to 1.06% in assay [1], 1.88% in assay [2] and 2.35% in assay [3].
As for `N=C(N)c1nc2ccccc2s1`, the values for the inhibition in assay [1], in assay [2] and in assay [3] were 1.87%, 1.89% and 2.04%, respectively.

The inhibition is the drop in the measured response relative to a control, in per cent.

For the origin of these results see ChEMBL document CHEMBL3433997, “St. Jude Leishmania screening dataset” (2016).
